Screens (PubChem BioAssay)
HT1080NT lethal: qHTS for induction of synthetic lethality in tumor cells producing 2HG: qHTS for the HT-1080-NT fibrosarcoma cell line. 360,000 tested, 1.6% active. HT-1080-NT fibrosarcoma viability, CellTiter-Glo ATP luminescence, 48 h. Potency, µM (series often up to 46.1 µM), for the others: top-dose activity, negative = less viability, hits mostly cytotoxic. AID 686970, 2013;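 further: NT is the 2HG producing partner of a matched IDH1 knockdown line; 0% = DMSO-treated cells and -100% = media-only wells without cells; nearly all actives have a fitted effect of over 55% in size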
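Luminescent CellTiter-Glo readout after 48 hours of compound exposure at 37 degrees C defined viability of HT-1080-NT cells. Activity was normalized to DMSO wells and cell-free media wells; concentration-response curves were fitted and assigned curve classes.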
MCF10A rereplic: A quantitative high throughput screen for small molecules that induce DNA re-replication in MCF 10a normal breast cells; 350,000 tested, 2.9% active; Potency, µM (highest dose often 46.1 µM), for inactives: at the top dose activity, positive = re-replication, usual class: activators; MCF 10A DNA re-replication, Hoechst nuclear intensity, 48 h; further: % of control where 0% means no effect; nearly all actives have a fitted effect of over 50% in size
KB-V1 cytotox: qHTS assay for MDR1-selective chemotherapeutics: Primary screen using the drug-selected MDR subline cells KB-V1 | AID 1347076, 2019 | 400,000 tested, 3.4% active | KB-V1 MDR cells viability, CellTiter-Glo, 72 h | Potency, µM (highest dose often 46.1 µM), usual class: cytotoxic; further: on the % scale 0 is the no-effect control and ±100 the full control effect; nearly all actives have a fitted effect of over 60% in size
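KB-V1 MDR subline cells in DMEM (phenol-red free, 10% FBS) exposed to compounds in qHTS concentration series for 72 h at 37 degrees C. Viability read by CellTiter-Glo luminescence; concentration-effect curves fitted after normalization and correction.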
KB-3-1 tox: qHTS assay for MDR1-selective chemotherapeutics: Primary screen using the parental adenocarcinoma cell KB-3-1 | KB-3-1 viability, CellTiter-Glo ATP luminescence, 72 h | Potency, µM (highest dose often 46.1 µM), hits mostly cytotoxic | 400,000 tested, 1.4% active | AID 1347075, 2019; further: on the % scale 0 is the no-effect control and ±100 the full control effect; nearly all actives have a fitted effect of over 60% in size
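Cytotoxicity in the drug-sensitive parental line KB-3-1 was scored as loss of CellTiter-Glo luminescence following 72 h incubation with compound. Values come from curve fitting of normalized concentration-response data.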
SW480 rerep: A quantitative high throughput screen for small molecules that induce DNA re-replication in SW480 colon adenocarcinoma cells; SW480 DNA re-replication, Hoechst DNA content imaging, 48 h; 340,000 tested, 1.8% active; Potency, µM (doses to about 46.1 µM), without a hit: at the top dose re-replication activation, most hits filed as activators; further: % of control where 0% means no effect; nearly all actives have a fitted effect of over 55% in size
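Cells (250 per well) received 23 nL compound or DMSO by pin tool and were kept 48 hr at 37 C, 5% CO2. Nuclei were then stained with Hoechst for 40 min and scanned for DNA content.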
HT1080 IDH1KD tx: qHTS for induction of synthetic lethality in tumor cells producing 2HG: qHTS for the HT-1080-IDH1KD cell line; HT-1080 IDH1 knockdown viability, ATP luminescence, 48 h; Potency, µM (titrated, usually from 46.1 µM), without a hit: top-dose activity, negative = toxicity, most hits filed as cytotoxic; 360,000 tested, 2% active; AID 686971, 2013;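 further: 0% = DMSO wells and -100% = cell-free medium wells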
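Using the IDH1-knockdown HT-1080 line run in the same batch and compound series as the NT line, viability after 48 h at 37 °C was determined by CellTiter-Glo luminescence and expressed as % activity.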
The depositor's hits bear a star. Shown are actives, neighbours in structure and some others; about 7.9% of the full set was active somewhere. The call rests on the fitted dose curve; in most records, active means well fitted curve in the direction sought with a large enough effect; inconclusive means small, poorly fitted or top-dose-only effect, or another doubt; inactive means no such curve, though single readings can be large; an effect the other way counts as inactive or inconclusive. Potency means the concentration at half of the fitted maximal effect.

COc1ccc(NCc2cccn2-c2nnc(N3CCCCCC3)s2)cc1 was read as KB-V1 cytotox inactive and KB-3-1 tox inactive.
`COc1cc(C(=O)NC(=S)Nc2nc(-c3ccc(F)cc3)cs2)cc(OC)c1OC` gave HT1080NT lethal -1.8%, MCF10A rereplic -6.5%, KB-V1 cytotox inactive, KB-3-1 tox inconclusive, SW480 rerep -34.5% and HT1080 IDH1KD tx -7.2%.
Screening O=[N+]([O-])c1ccc(/C=C/c2nc3ccc([N+](=O)[O-])cc3[nH]2)cc1 returned HT1080NT lethal 2.2%, MCF10A rereplic -0.7%, KB-V1 cytotox 3.66µM*, KB-3-1 tox inactive, SW480 rerep -4.1% and HT1080 IDH1KD tx 29.6%.
O=C(Nc1cc(C(=O)N2CCCC2)ccc1N1CCCC1)c1ccccc1F was read as HT1080NT lethal 15.9%, MCF10A rereplic -6.3%, KB-V1 cytotox 3.66µM*, KB-3-1 tox inactive, SW480 rerep -0.5% and HT1080 IDH1KD tx -12.5%.
Screening CN1C(=O)C(O)(CC(=O)c2cccnc2)c2ccccc21 (stereo not given) returned HT1080NT lethal 3.5%, MCF10A rereplic inconclusive, KB-V1 cytotox inactive, KB-3-1 tox inactive, SW480 rerep -3.5% and HT1080 IDH1KD tx 4.2%.
`CCc1ccc(NC(=O)CSc2nc3ccccc3nc2N2CCCCC2)cc1` gave HT1080NT lethal 10.3%, MCF10A rereplic 10.3µM*, KB-V1 cytotox inconclusive, KB-3-1 tox inactive, SW480 rerep 1.8% and HT1080 IDH1KD tx 4.0%.
For CC(=NNS(=O)(=O)c1cccc([N+](=O)[O-])c1)c1ccc(-n2ccnc2)cc1 the results were HT1080NT lethal -3.7%, MCF10A rereplic 7.0%, KB-V1 cytotox inactive, KB-3-1 tox inactive, SW480 rerep -4.1% and HT1080 IDH1KD tx 1.5%.
COc1ccc(-c2cc(C(=O)N3CC(C)CC(C)C3)c3ccccc3n2)cc1OC (stereo not given) was read as HT1080NT lethal 0.0%, MCF10A rereplic 26.5%, KB-V1 cytotox inactive, KB-3-1 tox inactive, SW480 rerep 15.5% and HT1080 IDH1KD tx -0.8%.
For CCCCNc1c(-c2ccc(OC)c(SC3CCCCC3)c2)nc2ccc(Cl)cn12 the results were HT1080NT lethal 10.0%, MCF10A rereplic 20.6µM*, KB-V1 cytotox inactive, KB-3-1 tox inactive, SW480 rerep 11.4% and HT1080 IDH1KD tx -3.4%.
`O=C(NC1CC1)c1cc(-c2ccccn2)nc2ccccc12` gave HT1080NT lethal 8.1%, MCF10A rereplic 13.2%, KB-V1 cytotox inactive, KB-3-1 tox inactive, SW480 rerep -5.1% and HT1080 IDH1KD tx 8.4%.
Cc1cccc(N2CCN(C(=O)Cn3ncc4c5ccccc5n(C)c4c3=O)CC2)c1C was read as KB-V1 cytotox inactive and KB-3-1 tox inactive.
For Cc1c(CNCCc2ccc(Cl)cc2)c(C(=O)O)c(C)n1Cc1ccccc1 the results were HT1080NT lethal -2.9%, MCF10A rereplic -0.3%, KB-V1 cytotox inconclusive, KB-3-1 tox inactive, SW480 rerep 16.4% and HT1080 IDH1KD tx -5.1%.
`Cc1ccc2c3c1C(=O)C(=O)N3C(C)(C)CC2C` (stereo not given) gave HT1080NT lethal 7.1%, MCF10A rereplic 25.9µM*, KB-V1 cytotox inactive, KB-3-1 tox inactive, SW480 rerep inconclusive and HT1080 IDH1KD tx 13.9%.
O=C(O)[C@@H]1Cc2c([nH]c3ccccc23)C2CCC(=O)N21 (stereo not given in full) was read as HT1080NT lethal 0.1%, MCF10A rereplic -1.2%, KB-V1 cytotox inactive, KB-3-1 tox inactive, SW480 rerep -2.1% and HT1080 IDH1KD tx 4.1%.
Screening COc1cc(OC)cc(C(=O)OCC(=O)Nc2nnc(-c3ccccc3)o2)c1 returned HT1080NT lethal -6.9%, MCF10A rereplic 2.2%, KB-V1 cytotox inconclusive, KB-3-1 tox inactive, SW480 rerep -69.4% and HT1080 IDH1KD tx -20.4%.
`C#CCOCCOCCOCCNc1nc(N2CCOCC2)nc(N2CCN(C(=O)CCCCCCCCCCNC(=O)[C@@H]([C@H](C)CC)n3cc(CCCCCN)nn3)CC2)n1` gave HT1080NT lethal -20.5%, MCF10A rereplic 11.6µM*, KB-V1 cytotox inactive, KB-3-1 tox inactive, SW480 rerep inconclusive and HT1080 IDH1KD tx -23.9%.
For O=C(CCn1c(=S)[nH]c2ccccc2c1=O)N1CCCCC1 the results were HT1080NT lethal -1.0%, MCF10A rereplic 1.6%, KB-V1 cytotox inactive, KB-3-1 tox inconclusive, SW480 rerep inconclusive and HT1080 IDH1KD tx -1.3%.
`N#Cc1c(-c2ccc(F)cc2)c2c([nH]c1=O)-c1ccccc1OC2` gave HT1080NT lethal 2.6%, MCF10A rereplic 4.11µM*, KB-V1 cytotox inactive, KB-3-1 tox inactive, SW480 rerep 6.51µM* and HT1080 IDH1KD tx 11.0%.
`Cc1ccc2nnc(Cl)n2n1` gave HT1080NT lethal 7.5%, MCF10A rereplic -0.7%, KB-V1 cytotox inactive, KB-3-1 tox inactive, SW480 rerep -1.0% and HT1080 IDH1KD tx 9.1%.
`CCC1=Nc2cc(C(=O)NCCc3ccccc3)ccc2Sc2ccc(Cl)cc21` gave KB-V1 cytotox inactive and KB-3-1 tox 10.3µM*.
`CN1CCN(C2Cc3ccccc3Sc3cc(C(F)(F)F)ccc32)CC1` (stereo not given) gave HT1080NT lethal 16.4µM*, MCF10A rereplic inconclusive, KB-V1 cytotox inactive, KB-3-1 tox inactive, SW480 rerep inconclusive and HT1080 IDH1KD tx 20.6µM*.
For Cc1noc(C)c1CN(C(=S)NC1CC2CCC1C2)c1ccccc1 (stereo not given) the results were HT1080NT lethal -2.5%, MCF10A rereplic -0.1%, KB-V1 cytotox inconclusive, KB-3-1 tox inactive, SW480 rerep 0.3% and HT1080 IDH1KD tx -21.0%.
`Cc1nc2c(c(C)nn2-c2ccccc2)c(C)c1CCC(=O)Nc1ccc(CN2CCCC2)cc1` gave HT1080NT lethal 14.6µM*, MCF10A rereplic inconclusive, KB-V1 cytotox inconclusive, KB-3-1 tox inactive, SW480 rerep inconclusive and HT1080 IDH1KD tx 20.6µM*.
COC(=O)c1ccc(C)c(NC(=S)NCc2ccc(Cl)cc2)c1 was read as HT1080NT lethal -5.0%, MCF10A rereplic 4.9%, KB-V1 cytotox 23.1µM*, KB-3-1 tox inactive, SW480 rerep -6.0% and HT1080 IDH1KD tx -3.4%.
`CC(=O)NC(c1ccccc1)c1cc([N+](=O)[O-])c2cccnc2c1O` (stereo not given) gave HT1080NT lethal inconclusive, MCF10A rereplic inconclusive, KB-V1 cytotox inconclusive, KB-3-1 tox inconclusive, SW480 rerep 0.4% and HT1080 IDH1KD tx 13µM*.
For Cc1cc(C)nc(-n2nc(C)cc2NC(=O)C(C)C)n1 the results were HT1080NT lethal -3.3%, MCF10A rereplic 0.0%, KB-V1 cytotox inactive, KB-3-1 tox inactive, SW480 rerep -33.4% and HT1080 IDH1KD tx 0.3%.
